Experiment [1] is described as follows: Quantitative High-Throughput drug screen in 47 multiple myeloma cell lines against the NCATS MIPE library collection: KMS21BM_JCRB cell viability assay (AID 1918974). Note: potency is the fitted concentration of half-maximal effect. As to conditions: ATP luminescence, 48 h; viability: at 45.8 µM unless noted. The procedure, abridged: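 Primary qHTS used for cherry-picking: cells at 500/well, library compounds for 48 h (37C, 5% CO2), luminescent ATP assay.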

Experiment [2] in a line: Quantitative High-Throughput drug screen in 47 multiple myeloma cell lines against the NCATS MIPE library collection: KMS26_JCRB cell viability assay (AID 1918975). Note: nearly all actives have a fitted effect of over 45% in size. Note: potency is the fitted concentration of half-maximal effect. The procedure, abridged:
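Steps: seed 500 cells per well; pin-transfer MIPE 4.0 library; incubate 48 h at 37C, 5% CO2, humidified; add CellTiter-Glo, 5 min room temperature; read luminescence.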

Experiment [3] is described as follows: Quantitative High-Throughput drug screen in 47 multiple myeloma cell lines against the NCATS MIPE library collection: MMM1_PLB cell viability assay (AID 1918976). Note: potency is the fitted concentration of half-maximal effect; nearly all actives have a fitted effect of over 35% in size. The essentials: (§1)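 Cells were exposed to library compounds for 48 hours, after which ATP was measured by CellTiter-Glo. Signal was taken as median relative luminescence units.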
A short description of experiment [4]: Quantitative High-Throughput drug screen in 47 multiple myeloma cell lines against the NCATS MIPE library collection: NCIH929_DSMZ cell viability assay (AID 1918978). Note: nearly all actives have a fitted effect of over 35% in size. Note: potency is the fitted concentration of half-maximal effect. The procedure, abridged:
as §1

Experiment [5] can be described thus: Quantitative High-Throughput drug screen in 47 multiple myeloma cell lines against the NCATS MIPE library collection: OCIMY1_PLB cell viability assay (AID 1918979). For viability: series mostly up to about 46 µM. Note: nearly all actives have a fitted effect of over 35% in size. Note: potency is the fitted concentration of half-maximal effect. The essentials:
as §1

Experiment [6] in a line: Quantitative High-Throughput drug screen in 47 multiple myeloma cell lines against the NCATS MIPE library collection: MM1S_ATCC cell viability assay (AID 1918980). Note: potency is the fitted concentration of half-maximal effect; nearly all actives have a fitted effect of over 45% in size. The procedure, abridged:
as §1

A short description of experiment [7]: Quantitative High-Throughput drug screen in 47 multiple myeloma cell lines against the NCATS MIPE library collection: MM1R_ATCC cell viability assay (AID 1918981). Note: nearly all actives have a fitted effect of over 35% in size. Note: potency is the fitted concentration of half-maximal effect. The essentials: as §1
The nature of experiment [8]: Quantitative High-Throughput drug screen in 47 multiple myeloma cell lines against the NCATS MIPE library collection: LP1_DSMZ cell viability assay (AID 1918982). Note: nearly all actives have a fitted effect of over 35% in size. Note: potency is the fitted concentration of half-maximal effect. The essentials: as §1
Experiment [9] can be described thus: Quantitative High-Throughput drug screen in 47 multiple myeloma cell lines against the NCATS MIPE library collection: KMS28PE_JCRB cell viability assay (AID 1918983). Note: nearly all actives have a fitted effect of over 35% in size. Note: potency is the fitted concentration of half-maximal effect. The essentials: as §1
A short description of experiment [10]: Quantitative High-Throughput drug screen in 47 multiple myeloma cell lines against the NCATS MIPE library collection: MOLP8_DSMZ cell viability assay (AID 1918977). Note: nearly all actives have a fitted effect of over 45% in size. The essentials:
as §1

Records with an inconclusive call do not appear. The source made the active and inactive calls. Calls come from the whole dose curve; as a rule, active = well fitted curve in the direction sought with a large enough effect; inconclusive = small, poorly fitted or top-dose-only effect, or another doubt; inactive = no such curve, though single readings can be large; an effect the other way counts as inactive or inconclusive.

Take `O=C1c2c(O)ccc(O)c2C(=O)c2c(NCCNCCO)ccc(NCCNCCO)c21`: the Potency was 1.48 µM (active) in experiment [1]; 2.35 µM (active) in experiment [2]; 1.48 µM (active) in experiment [3]; 0.526 µM (active) in [4]; 13.2 µM (active) in [5]; 0.0469 µM (active) in [6]. The Potency in experiment [7] is 0.105 µM (active); in experiment [8] it was 5.9 µM (active); in experiment [9], 0.935 µM (active).

In the case of `COc1cc2c(c(OC)c1OC)-c1ccc(OC)c(=O)cc1[C@@H](NC(C)=O)CC2`, the Potency result in experiment [1], in experiment [4] and in experiment [8] was “inactive” in each case.

Consider `N[C@@H](Cc1c[nH]c2ccc(O)cc12)C(=O)O`, for which the Potency entry in experiment [2], in experiment [4], in experiment [5], in [7] and in experiment [8] was “inactive” throughout. Further, the Potency in experiment [3] was 18.7 µM (active).

For `O=C(C1CCCCC1)N1CC(=O)N2CCc3ccccc3C2C1` (stereo not given), the Potency entry in [2], in experiment [5], in experiment [7], in experiment [8] and in experiment [9] was “inactive” throughout.

Turning to `Cc1ccccc1N1C(=O)c2cc(S(N)(=O)=O)c(Cl)cc2NC1C` (stereo not given), the Potency result in [2], in experiment [4], in [5], in [7], in [8] and in [9] was “inactive” each time.

On to `COc1nc(C)nc(Cl)c1NC1=NCCN1`, for which the Potency result in [2], in experiment [7], in experiment [8] and in [9] was “inactive” in each case. Moreover, the Potency in [4] is 10.5 µM (active); in experiment [6] it was 26.4 µM (active).

Consider `CC(=O)OCC(CCn1cnc2cnc(N)nc21)COC(C)=O`, for which the Potency result in experiment [2], in [4], in experiment [5], in [7], in [8] and in [9] was “inactive” throughout.

On to `Nc1nnc(-c2cccc(Cl)c2Cl)c(N)n1`, for which the Potency entry in experiment [2], in experiment [5] and in experiment [8] was “inactive” throughout. Further, the Potency was 23.5 µM (active) in experiment [4] and 11.8 µM (active) in [6].

With `COC(=O)Nc1nc2ccc(C(=O)c3cccs3)cc2[nH]1`, the Potency was 0.296 µM (active) in experiment [2]; 0.296 µM (active) in [4]; 0.0418 µM (active) in experiment [7]; 0.0105 µM (active) in experiment [8]; 0.0059 µM (active) in experiment [9].

For `CN(CCOc1ccc(NS(C)(=O)=O)cc1)CCc1ccc(NS(C)(=O)=O)cc1`, the Potency result in experiment [2], in experiment [4], in experiment [5], in experiment [7], in experiment [8] and in experiment [9] was “inactive” throughout.

Turning to `CN(C)CCOC(c1ccccc1)c1ccccc1`, the Potency result in [2], in experiment [7], in experiment [8] and in [9] was “inactive” throughout.

Take `NCCS(=O)(=O)O`: the Potency entry in experiment [2], in [4], in experiment [5], in experiment [7], in [8] and in experiment [9] was “inactive” each time.

Take `Cc1cc(C(C)(C)C)cc(C)c1CC1=NCCN1`: the Potency result in [2], in experiment [4], in experiment [7] and in experiment [9] was “inactive” each time.

`COc1ccccc1OCCNCC(O)COc1cccc2[nH]c3ccccc3c12` (stereo not given): the Potency in experiment [2] is 23.5 µM (active); in experiment [7], 26.4 µM (active). Moreover, the Potency result in [5] was “inactive”.

Turning to `CN1CCN(C2=Nc3cc(Cl)ccc3Nc3ccccc32)CC1`, the Potency result in [2], in experiment [10], in [5], in experiment [7], in experiment [8] and in [9] was “inactive” each time. Besides, in experiment [6], the Potency is 14.8 µM (active).

With `CC1(CN2CCC(n3c(=O)[nH]c4ccccc43)CC2)OCc2ccccc2-n2cccc21` (stereo not given), the Potency is 5.9 µM (active) in experiment [2], 5.9 µM (active) in experiment [3], 2.64 µM (active) in experiment [7] and 14.8 µM (active) in [9]. Also, the Potency result in [5] is “inactive”.

For `C[C@H]1c2cccc(O)c2C(O)=C2C(=O)[C@]3(O)C(O)=C(C(N)=O)C(=O)[C@@H](N(C)C)[C@@H]3[C@@H](O)[C@@H]21`, the Potency is 23.5 µM (active) in [2] and 18.7 µM (active) in [4]. In addition, the Potency result in [8] is “inactive”.

As for `CC(C(=O)O)c1cccc(C(=O)c2ccccc2)c1` (stereo not given), the Potency in experiment [3] is 0.833 µM (active); in experiment [4], 13.2 µM (active); in [6], 2.96 µM (active); in [7], 23.5 µM (active). Moreover, the Potency entry in experiment [10], in experiment [5], in experiment [8] and in experiment [9] was “inactive” throughout.

With `CN(C)c1nc(N(C)C)nc(N(C)C)n1`, the Potency entry in experiment [2], in experiment [4], in [5], in experiment [7] and in experiment [8] was “inactive” each time. Besides, the Potency in [9] is 23.5 µM (active).

Turning to `CCN1CCCC1CNC(=O)c1cc(S(=O)(=O)CC)c(N)cc1OC` (stereo not given), the Potency entry in experiment [2], in [7], in [8] and in [9] was “inactive” each time. For the same molecule, in experiment [3], the Potency is 5.26 µM (active).

As to `COc1ccc2[nH]cc(CCNC(C)=O)c2c1`, the Potency in experiment [2] is 9.35 µM (active); in [7] it was 5.26 µM (active). For the same molecule, the Potency result in [4], in experiment [5] and in experiment [9] was “inactive” throughout.

Take `Fc1ccc([C@@H]2CCNC[C@H]2COc2ccc3c(c2)OCO3)cc1`: the Potency result in [2] was “inactive”. Besides, the Potency is 14.8 µM (active) in experiment [3], 18.7 µM (active) in experiment [7] and 20.9 µM (active) in experiment [9].

`COc1ccccc1OCC(O)CN1CCN(CC(=O)Nc2c(C)cccc2C)CC1` (stereo not given): the Potency result in [2], in experiment [7] and in experiment [8] was “inactive” each time.

For `COc1ccc(C2CNC(=O)C2)cc1OC1CCCC1` (stereo not given), the Potency entry in [2], in [10], in [4], in experiment [5], in experiment [7] and in experiment [8] was “inactive” in each case. Moreover, the Potency result in [9] was “inactive”.

For the molecule `CC[N+](CC)(CC)CCOc1cccc(OCC[N+](CC)(CC)CC)c1OCC[N+](CC)(CC)CC`, the Potency result in experiment [2], in experiment [4], in experiment [5], in experiment [7], in [8] and in experiment [9] was “inactive” throughout.

Regarding `Cn1c(=O)c2[nH]cnc2n(C)c1=O`, the Potency result in experiment [2], in experiment [4], in [8] and in experiment [9] was “inactive” each time. Moreover, in [6], the Potency is 23.5 µM (active).

Take `COc1ccccc1N1CCN(CC(O)COc2cccc3ccccc23)CC1` (stereo not given): the Potency in [3] is 6.62 µM (active); in experiment [9], 13.2 µM (active). Further, the Potency entry in experiment [10], in experiment [4], in experiment [5] and in [8] was “inactive” in each case.

Take `CC(C)(C)C(=O)Oc1ccc(S(=O)(=O)Nc2ccccc2C(=O)NCC(=O)O)cc1`: the Potency result in [2], in experiment [5], in experiment [7], in experiment [8] and in [9] was “inactive” in each case.

Regarding `Nc1ccn([C@H]2CC[C@@H](CO)O2)c(=O)n1`, the Potency result in experiment [2], in experiment [10] and in experiment [9] was “inactive” each time.

On to `CC(C)C(=O)Nc1ccc([N+](=O)[O-])c(C(F)(F)F)c1`, for which the figures for the Potency in experiment [2], in experiment [4] and in experiment [7] were 8.33 µM (active), 1.87 µM (active) and 3.72 µM (active), respectively. In [8], the Potency result is “inactive”.

Consider `CN(C)C(=N)N=C(N)N`, for which the Potency entry in experiment [2], in [4], in experiment [5] and in experiment [7] was “inactive” in each case. Further, the Potency in [9] was 0.833 µM (active).

In the case of `CC(C)NCC(O)COc1ccc(CCOCC2CC2)cc1` (stereo not given), the Potency result in [2], in experiment [4], in experiment [5], in experiment [7], in experiment [8] and in [9] was “inactive” throughout.

For the molecule `O=C1N(c2ccccc2)c2ccccc2C1(Cc1ccncc1)Cc1ccncc1`, the figures for the Potency in experiment [2] and in experiment [7] were 37.2 µM (active) and 26.4 µM (active), respectively. Further, the Potency result in [4], in [5], in experiment [8] and in [9] was “inactive” each time.

Take `O=C(c1ccc(F)cc1)C1CCN(CCn2c(=O)[nH]c3ccccc3c2=O)CC1`: the Potency result in [2], in experiment [4], in experiment [5], in experiment [7], in [8] and in [9] was “inactive” each time.

For the molecule `O=c1[nH]cc(F)c(=O)[nH]1`, the Potency result in experiment [2] and in [9] was “inactive” each time. The Potency in experiment [3] was 5.9 µM (active); in [7] it was 10.5 µM (active); in [8] it was 14.8 µM (active).

As for `CCC1(c2ccccc2)C(=O)NCNC1=O`, the Potency result in experiment [2], in [5], in experiment [7] and in experiment [8] was “inactive” each time. In addition, the Potency in experiment [4] was 1.32 µM (active).

In the case of `CN1C(C(=O)Nc2ccccn2)=C(O)c2ccccc2S1(=O)=O`, the Potency entry in [2], in [4], in experiment [5], in [8] and in experiment [9] was “inactive” in each case.

As to `Cc1cnc(C(=O)NCCc2ccc(S(=O)(=O)NC(=O)NC3CCCCC3)cc2)cn1`, the Potency entry in [10] is “inactive”.
